PubChem BioAssay AID1159580 (chemical genetic matrix, 2015)
In all, about 5,500 compounds went through this assay and about 2,000 (36%) were called active. About 18% were inconclusive and are not listed. No stated cut-off is given here; in the data, active means normalized growth mostly below about 0.91 (no sharp cut-off); inconclusive means no clear call, values can overlap the other calls; inactive means mostly above about 0.92. This is one part of the list.

Assay: chemical genetic growth profiling, strain panel (AID 1159580);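 further: tested at 20 µM; growth read once vehicle control cultures reached saturation at 30 °C; 1 = growth at the plate median or of vehicle wells; lower values mean less growth of the strain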
Conditions: S. cerevisiae deletion strains, growth OD

Measured: normalized growth

N=c1c[n+](N2CCOCC2)[n-]o1
inactive: locus YAL040C, strain CLN3, active compounds read low 1 | locus YCL061C, strain MRC1 (second series), active compounds read low 1.02 | locus YDR363W, strain ESC2, active compounds read low 1.01 | locus YER002W, strain NOP16, active compounds read low 1 | locus YJR075W, strain HOC1, active compounds read low 1.01 | locus YMR307W, strain GAS1, active compounds read low 1.01 | locus YNL175C, strain NOP13, active compounds read low 1.01 | locus YNL197C, strain WHI3, active compounds read low 0.999 | locus YNL224C, strain SQS1, active compounds read low 1.02 | locus YOR083W, strain WHI5 (second series), active compounds read low 1.01 | locus YPL055C, strain LGE1, active compounds read low 1.02
